# Reference: the supplement of paper PMC3334620
# Over roughly 33,000 sequences, “E-score (-0.5 to 0.5)” has its median near -0.016; the highest 2% begin near 0.32. The entries come from a sample that favours the highest values as a whole.
# Target: T1, Stp1 (UniProt B3LFK1)
# T1 sequence: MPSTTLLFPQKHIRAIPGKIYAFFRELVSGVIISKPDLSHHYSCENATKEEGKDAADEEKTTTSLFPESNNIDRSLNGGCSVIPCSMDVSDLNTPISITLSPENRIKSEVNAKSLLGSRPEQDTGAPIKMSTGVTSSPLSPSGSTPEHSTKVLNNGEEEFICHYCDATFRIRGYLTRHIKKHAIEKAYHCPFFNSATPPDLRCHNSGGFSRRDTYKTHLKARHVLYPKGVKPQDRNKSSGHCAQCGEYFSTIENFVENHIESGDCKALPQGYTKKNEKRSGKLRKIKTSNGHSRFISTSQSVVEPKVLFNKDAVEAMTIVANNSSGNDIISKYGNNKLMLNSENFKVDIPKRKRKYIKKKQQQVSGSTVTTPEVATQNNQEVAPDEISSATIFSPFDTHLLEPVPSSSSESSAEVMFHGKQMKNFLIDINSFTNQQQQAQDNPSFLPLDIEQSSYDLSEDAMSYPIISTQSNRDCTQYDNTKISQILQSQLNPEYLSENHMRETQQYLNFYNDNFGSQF
# Experiment: PBM E-score (8-mer binding enrichment) (E-score (-0.5 to 0.5)); higher = stronger / more preferred TF binding
# Settings: protein concentration: 200 nM; construct: GST-full length
# Description: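 Universal 'all 10-mer' protein binding microarrays (Agilent AMADID 015681) probed with GST-tagged S. cerevisiae TFs (full-length or DBD) made by in vitro transcription/translation (PURExpress), about 100-200 nM. Bound TF was detected with fluorescent anti-GST. Each ungapped 8-mer (which stands for itself and its reverse complement) is scored by the PBM enrichment score (E-score), a modified Wilcoxon-Mann-Whitney statistic from -0.5 to +0.5, computed with the Universal PBM Analysis Suite. Scale: above 0.35 generally sequence-specific binding.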
row,Sequence,PBM E-score
1,ACGGCACC,0.484
2,GCGCCCTA,0.342
3,CCTGCTCC,0.0227
4,AGGACGGG,-0.271
5,ACGGCATG,0.422
6,GAGGCGAC,0.155
7,AGGTGGCC,-0.294
8,AGTGCCGC,0.477
9,ATACAGCC,-0.0239
10,GCCTCACA,0.263
11,CCACGCCG,0.34
12,CTGCCGAA,0.127
13,AAAGCCGA,-0.0141
14,CGGGTGGA,-0.162
15,GCAATGGC,-0.116
16,CTATATAG,-0.0268
17,CCGTTTAA,0.349
18,ACCGGCTG,-0.0577
19,CCGGCGTC,0.0446
20,AACGGCCC,0.235
21,AAGCGGCT,0.354
22,CAGGGGGG,-0.469
23,AACGCGCG,0.232
24,GAGCAGAA,-0.0386

row,Sequence,PBM E-score
1,AAGGCACG,0.397
2,CTTGATCC,0.0811
3,CGGCATCC,0.353
4,AAAGCCGC,0.369
5,CGGCACGC,0.437
6,ACCACTAT,-0.127
7,AGCCCCTG,-0.353
8,AGTTGGGA,-0.114
9,AGTATAGG,-0.0433
10,AGCGGCGG,0.337
11,AGCCGCGA,0.159
12,AACCGTAT,-0.0259
13,TACACGCA,-0.204
14,GAGTAGAC,0.0184
15,AGCCGCCA,-0.122
16,ATGCGGCC,0.331
17,GTTCTGTA,0.0215
18,TACTAGGA,-0.15
19,GTCTGTCA,-0.00712
20,GCGCGCGA,0.285
21,ATTTGGAA,0.0474
22,TCGCCTCA,0.281
23,ACGGCGTG,0.455
24,ATGGTAAA,0.0118

row,Sequence,PBM E-score
1,CCGGCACA,0.106
2,CGCGCGCC,0.403
3,TGAGCGAA,0.0336
4,CCCTCGTA,-0.0643
5,GATACGGA,0.285
6,ACTTTACG,0.0861
7,TCGTGGCA,0.102
8,ACGCCCTA,0.127
9,GAGCGGAA,0.141
10,AAGGCGCA,0.316
11,GTGGTGTA,0.0559
12,GGCACGAC,0.208
13,CGCCGCAG,0.436
14,AGGCACCT,0.135
15,GCCGCACA,0.452
16,AGAACGCA,-0.00423
17,AGGCGGTA,-0.0932
18,ACAAACGC,0.252
19,CCTCGGAA,-0.0641
20,CGCTGAAG,-0.108
21,AGGGCGCA,0.205
22,GGCACGGA,0.376
23,AACTACGG,-0.0064
24,CCGCGCCC,0.279

row,Sequence,PBM E-score
1,AGGCGCTC,0.137
2,GAAAACGC,0.119
3,CTCAGTCC,-0.195
4,AAAGCGCT,0.16
5,CCGCACAG,0.201
6,CGATCGAG,0.0366
7,AAATTTCT,-0.0455
8,CATAAGGC,0.344
9,CTGCCGGA,0.02
10,AGCGAAAG,-0.138
11,CCATATGG,0.0408
12,GTAAGAGA,-0.0111
13,AACGCCGG,0.0903
14,TAGGGGAA,-0.171
15,CAGAAAGG,0.0864
16,AATTTGCA,-0.0371
17,AGTGCCAA,-0.0972
18,GTAACTAA,0.0925
19,ACGGCCAC,0.3
20,CAAGCTAC,-0.171
21,CAAGACCA,-0.15
22,GTAGCTGA,-0.154
